Out of some 310,000 compounds screened, about 14,000 (4.5%) showed an effect of 50% or more. Effects have a minus sign here. The entries come from a sample that favours strong results as a whole.
target: human ether-à-go-go-related gene (hERG) potassium channel (human, UniProt Q12809); experiment: primary screen, population patch clamp on CHO cells stably expressing hERG; higher = less effect of the substance
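Further: peak tail current of the secondary pulse compared with the same well before compound.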

Chain of human ether-à-go-go-related gene (hERG) potassium channel (Q12809 whole entry, looked up): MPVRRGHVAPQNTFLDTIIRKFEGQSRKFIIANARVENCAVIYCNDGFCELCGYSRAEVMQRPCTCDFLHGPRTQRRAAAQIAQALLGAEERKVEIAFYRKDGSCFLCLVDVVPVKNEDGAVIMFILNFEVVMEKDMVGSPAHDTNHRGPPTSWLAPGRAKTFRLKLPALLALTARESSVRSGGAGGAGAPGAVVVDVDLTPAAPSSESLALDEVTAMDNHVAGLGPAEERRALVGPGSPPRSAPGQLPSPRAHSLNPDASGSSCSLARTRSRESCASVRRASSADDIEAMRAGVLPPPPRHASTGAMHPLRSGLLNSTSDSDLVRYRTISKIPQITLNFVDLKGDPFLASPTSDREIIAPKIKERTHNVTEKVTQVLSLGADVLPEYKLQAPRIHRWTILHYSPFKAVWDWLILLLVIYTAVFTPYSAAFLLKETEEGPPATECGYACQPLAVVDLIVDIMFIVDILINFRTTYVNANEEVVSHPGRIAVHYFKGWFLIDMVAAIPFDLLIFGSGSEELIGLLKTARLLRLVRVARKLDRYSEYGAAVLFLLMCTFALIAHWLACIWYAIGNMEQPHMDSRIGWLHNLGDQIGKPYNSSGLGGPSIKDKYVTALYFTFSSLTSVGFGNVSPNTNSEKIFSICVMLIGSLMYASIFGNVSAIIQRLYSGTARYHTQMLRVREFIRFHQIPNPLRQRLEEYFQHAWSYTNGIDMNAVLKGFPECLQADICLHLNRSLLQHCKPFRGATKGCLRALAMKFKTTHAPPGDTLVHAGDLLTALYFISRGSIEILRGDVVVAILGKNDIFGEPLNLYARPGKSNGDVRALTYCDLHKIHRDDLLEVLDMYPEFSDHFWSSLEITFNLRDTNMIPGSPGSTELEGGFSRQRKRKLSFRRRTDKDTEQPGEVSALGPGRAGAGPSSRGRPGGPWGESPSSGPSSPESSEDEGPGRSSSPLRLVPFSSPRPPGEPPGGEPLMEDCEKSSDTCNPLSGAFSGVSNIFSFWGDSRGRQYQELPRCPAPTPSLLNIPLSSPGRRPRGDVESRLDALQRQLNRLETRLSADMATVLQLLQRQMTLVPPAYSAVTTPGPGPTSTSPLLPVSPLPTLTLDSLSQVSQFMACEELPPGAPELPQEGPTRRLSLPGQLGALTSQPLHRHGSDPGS

Row | Structure (SMILES) | hERG current change (%, negative = inhibition) at 10uM
1 | CC(=O)c1ccc(NC(=O)Nc2ccncc2)cc1 | 15.3%
2 | Cc1ccc(S(=O)(=O)NC(CC(=O)O)c2ccccc2)c(C)c1 (stereo not shown) | 5.52%
3 | COc1ccc(NC(=O)c2cc3c(=O)n4ccccc4nc3n2C)c(OC)c1 | 2.99%
4 | Cc1cnc([N+](=O)[O-])n1CCOC(=O)NC(=O)c1ccccc1Cl | 8.87%
5 | CCOC(=O)C1CCCN(c2c(Nc3ccc(C)c(C)c3)c(=O)c2=O)C1 (stereo not shown) | -25.1%
6 | O=C(NCCC1=CCCCC1)c1cccc2c1C(=O)N(C1CCCCC1)C2 | 9.87%
7 | Cc1cccc(-n2cc(CN3CCCN(C=O)CC3)c(-c3cccc(F)c3)n2)c1 | -10.8%
8 | CCOC(=O)C1CCN(C(=O)c2cc3c(-c4ccc(OC)c(OC)c4)nn(C)c3s2)CC1 | -17%
9 | CCN(CC)c1ccc(CNc2nc3ccccc3n2CC)cc1 | -23.5%
10 | Cc1ccc(Cn2nnc3c(=O)n(CC(=O)c4ccccc4)cnc32)cc1 | -0.591%
11 | COc1ccc(NC(=O)CN(C)S(=O)(=O)c2cccc3nsnc23)cc1 | -21.9%
12 | COc1ccc(N(C)S(=O)(=O)c2cccc(C(=O)Nc3nc(C)c(C(C)=O)s3)c2)cc1 | 7.14%
13 | COc1ccc([C@H]2CC(=O)C=C(c3ccc(CO)cc3)C2)cc1 | -4.98%
14 | O=C(NCc1ccco1)Nc1ccc2nsnc2c1 | 10.7%
15 | Cc1ccc(C(=O)N2CCN(c3ccc(NC(=O)c4cccnc4)cc3)CC2)cc1 | -38.8%
16 | CN(Cc1ccccc1)CC(O)COc1ccc(CNCCc2ccncc2)cc1 (stereo not shown) | -17.5%
17 | CCN1/C(=C/C(C)=O)Sc2ccc(OC)cc21 | -12.7%
18 | CC1(c2nnc(-c3ccc(Cl)cc3)o2)CC(c2c(Cl)cccc2Cl)=NO1 (stereo not shown) | 1.13%
19 | COc1ccc(C(=O)NC(C)CCc2ccccc2)c(O)c1 (stereo not shown) | -55.5%
20 | CCc1ccc(/C=C2/Sc3ccccc3N(CC(=O)NCCCN3CCOCC3)C2=O)cc1 | -41.3%
21 | CC1CCCCN1S(=O)(=O)c1ccc(C(=O)N(CCCN(C)C)c2nc3cc4c(cc3s2)OCO4)cc1.Cl (stereo not shown) | -81.1%
22 | CCC(C)(C)c1ccc(O)cc1 | 6.62%
23 | CC(N)C12CC3CC(CC(C3)C1)C2.Cl (stereo not shown) | 14.1%
24 | CCN(CCCNC(=O)CC1Oc2ccc(C)cc2NC1=O)Cc1ccccc1 (stereo not shown) | -61.5%
25 | O=C(Nc1ccc(O)c(C(=O)O)c1)c1ccc2c(c1)C(=O)N(CC1CCCO1)C2=O (stereo not shown) | 6.21%
26 | Cc1ccc(NCc2nnc(SCCN3CCCCC3)n2CC2CCCO2)cc1Cl (stereo not shown) | -92.4%

Row | Structure (SMILES) | hERG current change (%, negative = inhibition) at 10uM
27 | CC1CCN(C(=O)COc2ccc(S(=O)(=O)N3CCOCC3)cc2)CC1 | -1.39%
28 | COc1cccc(OCCOCC(O)CN2CCN(Cc3ccc(Cl)cc3)CC2)c1.Cl (stereo not shown) | -72.3%
29 | CCCc1cc(=O)oc2cc(C)cc(OCC(=O)NCCCN3CCOCC3)c12 | -7.61%
30 | CCc1cc2c(N3CCN(c4nnc(CC)s4)CC3)ncnc2s1.Cl | -67.6%
31 | COc1cccc(NCc2nnc(SCC(=O)NC3CCS(=O)(=O)C3)n2C2CCCCC2)c1 (stereo not shown) | 12.7%
32 | CCCc1ccc(OCc2ccc(C(=O)N3CCN(c4ccccn4)CC3)o2)c(OC)c1 | -56.5%
33 | Cc1ccc(NC(=O)Nc2ccc([N+](=O)[O-])cc2)nc1 | 9.85%
34 | Cc1ccc(NC(=O)/C(=C/c2ccc([N+](=O)[O-])cc2)NC(=O)c2ccccc2)cc1 | -12%
35 | COc1ccc(C(=O)Oc2cc(N)n(S(=O)(=O)c3ccccc3)n2)cc1 | -7.73%
36 | CN(Cc1cccnc1)C(=O)CNC(=O)c1ccc(Cl)cc1Cl | -17.2%
37 | O=C(COC(=O)/C=C/c1ccccc1Cl)NC1CCCC1 | 14.6%
38 | Cl.NC(=O)C1CCN(C(c2ccccc2F)c2nnnn2Cc2ccco2)CC1 (stereo not shown) | 11.1%
39 | COc1ccc(C)cc1S(=O)(=O)N(CC(=O)N1CCCC1)c1ccccc1 | -37.9%
40 | Cc1nn(C)cc1/C=N/NC(=O)Cn1nccc1C | -1.28%
41 | CC(=O)N(CCCN(C)C)c1nc2ccc(C)cc2s1.Cl | -7.07%
42 | Cc1ccc(F)c(NC(=O)C2CCCCC2C(=O)O)c1 (stereo not shown) | 8.23%
43 | N=c1n(-c2ccccc2)c(O)cc(=O)n1-c1ccccc1 | -6.28%
44 | O=C(N/N=C/c1ccco1)c1cc(-c2cccs2)[nH]n1 | 1.93%
45 | Cl.OCCCN1CCN(CCCOc2ccccc2-c2ccccc2)CC1 | -69.6%
46 | C=CCc1ccc(OCCn2nnc3ccccc32)c(OC)c1 | -12.8%
47 | Cc1cccc(C2Nc3ccccc3C(=O)N2c2ccccc2)n1 (stereo not shown) | 4.41%
48 | CCOc1ccc(Cl)cc1CNCCCSc1nc(C)cc(C)n1.Cl | -59.6%
49 | COc1ccc(NC(=O)N(Cc2cc3cc(C)ccc3[nH]c2=O)CC2CCCO2)cc1 (stereo not shown) | -25.2%
50 | CCc1ccc(NC2=NCCCS2)cc1 | -9.94%
51 | Cc1ccc(C(=O)N/C(=C/c2ccc(-c3ccc(Br)cc3)o2)C(=O)NC2CCS(=O)(=O)C2)cc1 (stereo not shown) | -6.35%
52 | Cc1cc(OCCCCNC(C)C)cc(C(C)C)c1.O=C(O)C(=O)O | -29.6%

Source: article PMC4336329 (PLoS ONE, 2015)
